From PubChem
Sampled rows, rich in hits. Any-hit rate of the full collection: about 7.9%.
KB-3-1 cytotox: qHTS assay for MDR1-selective chemotherapeutics: Primary screen using the parental adenocarcinoma cell KB-3-1; Potency, µM (series often up to 46.1 µM), usual class: cytotoxic; hit rate 1.4% among 400,000; KB-3-1 viability, CellTiter-Glo ATP luminescence, 72 h; also: % is scaled to controls: 0 for no effect and ±100 for the full control effect; nearly all actives have a fitted effect of over 60% in size
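Luminescent ATP read-out (CellTiter-Glo) measures survival of drug-naive KB-3-1 cells after 72 h compound exposure at 37 °C. Titration series was screened from lowest to highest concentration, with DMSO vehicle plates as background controls.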
HT1080-NT tox: qHTS for induction of synthetic lethality in tumor cells producing 2HG: qHTS for the HT-1080-NT fibrosarcoma cell line | AID 686970, 2013 | HT-1080-NT fibrosarcoma viability, CellTiter-Glo ATP luminescence, 48 h | hit rate 1.6% among 360,000 | Potency, µM (titrated, usually from 46.1 µM), for inactives: at the top dose activity, negative = less viability, hits mostly cytotoxic;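 also: NT is the 2HG producing partner of a matched IDH1 knockdown line; 0% = DMSO-treated cells and -100% = media-only wells without cells; nearly all actives have a fitted effect of over 55% in size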
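Viability by CellTiter-Glo luminescence after 48 h compound exposure at 37C of HT-1080-NT cells (750/well, RPMI, 5% FBS). % activity scaled between DMSO wells and medium-only wells, then curve-fitted and categorized by curve class.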
HT1080 IDH1KD tx: qHTS for induction of synthetic lethality in tumor cells producing 2HG: qHTS for the HT-1080-IDH1KD cell line; HT-1080 IDH1 knockdown viability, ATP luminescence, 48 h; AID 686971, 2013; Potency, µM (top dose mostly 46.1 µM), for the others: top-dose activity, negative = toxicity, usual class: cytotoxic; hit rate 2% among 360,000;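 also: 0% = DMSO wells and -100% = cell-free medium wells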
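After a 2 h attachment period, IDH1KD HT-1080 cells took pin-transferred compound for 48 h at 37 °C; ATP-based luminescence after 10 min room-temperature reagent incubation reported viability.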
KB-V1 MDR tox: qHTS assay for MDR1-selective chemotherapeutics: Primary screen using the drug-selected MDR subline cells KB-V1. KB-V1 MDR cells viability, CellTiter-Glo, 72 h. Potency, µM (titrated, usually from 46.1 µM), actives largely listed as cytotoxic. hit rate 3.4% among 400,000. AID 1347076, 2019; also: % is scaled to controls: 0 for no effect and ±100 for the full control effect; nearly all actives have a fitted effect of over 60% in size
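KB-V1 MDR subline cells in DMEM (phenol-red free, 10% FBS) exposed to compounds in qHTS concentration series for 72 h at 37 degrees C. Viability read by CellTiter-Glo luminescence; concentration-effect curves fitted after normalization and correction.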
SW480 rereplic: A quantitative high throughput screen for small molecules that induce DNA re-replication in SW480 colon adenocarcinoma cells; SW480 DNA re-replication, Hoechst DNA content imaging, 48 h; Potency, µM (doses to about 46.1 µM), inactives show at the highest dose re-replication activation, hits mostly activators; hit rate 1.8% among 340,000; also: % of control where 0% means no effect; nearly all actives have a fitted effect of over 55% in size
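Treated cells incubate 48 hr (37 C, 5% CO2), are stained 40 min with Hoechst, and nuclear fluorescence is enumerated; a rise in nuclei with high DNA signal marks re-replication.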
MCF10A rerep: A quantitative high throughput screen for small molecules that induce DNA re-replication in MCF 10a normal breast cells | MCF 10A DNA re-replication, Hoechst nuclear intensity, 48 h | Potency, µM (doses to about 46.1 µM), for the others: top-dose activity, positive = re-replication, actives largely listed as activators | hit rate 2.9% among 350,000; also: % of control where 0% means no effect; nearly all actives have a fitted effect of over 50% in size
An asterisk follows results filed as active; i = inactive; ? = inconclusive; / = no result shown; [ ] = dose if it differs, or a comment. Calls follow the shape of the dose curve; as a rule, active = well fitted curve in the direction sought with a large enough effect; inconclusive = small, poorly fitted or top-dose-only effect, or another doubt; inactive = no such curve, though single readings can be large; an effect the other way counts as inactive or inconclusive. Potency is read from the fitted curve at half-maximal effect.

SMILES	KB-3-1 cytotox	HT1080-NT tox	HT1080 IDH1KD tx	KB-V1 MDR tox	SW480 rereplic	MCF10A rerep
Cc1cccc(Nc2cc(C)nc3ccccc23)c1	i	-2%	-17%	i	-25%	11%
O=C(CN1CCN(CCC(=O)Nc2ccccc2F)CC1)Nc1ccc(Cl)cc1	i	1%	-10%	4.6µM*	-3%	3%
COc1cccc(C(=O)N=c2sc3cc(S(C)(=O)=O)ccc3n2C)c1	i	-4%	-3%	i	6.5µM*	1%
C=CCOC(=O)C1=C(C)NC(SCC)=C(C#N)C1c1ccc(Cl)cc1 (centres undefined)	?	9.2µM*	8.2µM*	23µM*	?	23µM*
Cc1cc(NC(=O)c2ccc(NC(=O)C3CC3)cc2)no1	i	9%	1%	i	-6%	0%
CCC(CC)CN1CCC(CN2CCNC(=O)C2=O)CC1	i	-13%	-6%	i	-1%	2.1µM*
Cc1cccc(N(C)S(=O)(=O)c2ccc(-c3cnc(C4CC4)o3)cc2)c1	?	0.052µM*	?	?	0.15µM*	23µM*
Cc1ccc(C)c(-n2cc(CNCCCn3cccn3)c(-c3ccccc3)n2)c1	i	21µM*	?	i	16µM*	?
Cc1ccc(S(=O)(=O)c2nc(Nc3ccccc3N3CCOCC3)sc2Cl)cc1	i	20%	7%	10µM*	5%	13%
CCOC(=O)c1c(C)n(-c2ccc(C)cc2)c2ccc(OCC(O)CN3CCN(C)CC3)cc12 (centres undefined)	?	21µM*	18µM*	i	-21%	?
CCOC(=O)[C@]12CCCC=C1N(Cc1ccc3c(c1)OCO3)C(=O)[C@H](CC(=O)NCCCOC)C2	i	12%	2%	i	/	/
CC(=O)c1sc(-c2ccc(Cl)cc2)nc1C	i	-3%	0%	?	-7%	0%
Cc1ccc2c(c1)c(C)cc[n+]2Cc1ccccc1	8.2µM*	1%	?	i	1%	1%
Cc1ccc2[nH]cc(CCNC(=O)c3cccnc3)c2c1	i	1%	12%	i	12%	21µM*
CCOC(=O)c1c(C)c(C(=O)NCCc2ccc(OC)cc2)c(C)n1C	i	/	/	i	/	/
COc1ccccc1NC(=S)N(Cc1ccco1)Cc1cc2ccc(C)c(C)c2[nH]c1=O	0.92µM*	?	?	1.8µM*	?	?
CCc1nc2ccc(C(=O)NCCCN3CCN(c4ccc(F)cc4)CC3)cc2nc1CC	?	?	?	i	5%	?
Clc1ccc(-c2cc3ncc4c(n3n2)-c2ccccc2OC4)cc1	i	/	/	?	/	/
CCOc1ccc(N2C(=O)C3=C(C(c4ccc(Cl)cc4)=NCCN3)C2c2cccnc2)cc1 (centres undefined)	?	?	15µM*	i	?	?
Cn1nc(C(=O)Nc2cccc(C(F)(F)F)c2)c2ccccc2c1=O	i	13%	1%	8.2µM*	-3%	1%
Cc1ccc(C(=O)c2c(N)c(-c3nc(-c4ccc5c(c4)OCO5)cs3)c3ccccn23)cc1C	i	/	/	i	/	/
O=C(CCl)Nc1ccccc1C(=O)c1ccccc1	i	?	-6%	i	15µM*	7.3µM*
COc1ccc(OC)c(NC(=O)c2cc(-c3cc(Cl)ccc3O)n[nH]2)c1	?	-27%	?	?	?	15µM*
Cn1c(-c2ccc(C#N)cc2)c(C#Cc2ccccc2)c2ccccc21	i	-1%	-4%	i	1.3µM*	?
Cc1ccc2[nH]c3c(N4CCc5ccccc5C4)ncnc3c2c1	?	21µM*	-8%	?	3%	?
SMILES	KB-3-1 cytotox	HT1080-NT tox	HT1080 IDH1KD tx	KB-V1 MDR tox	SW480 rereplic	MCF10A rerep
COC(=O)Cn1c(=NC(=O)c2cc(-c3cccs3)nc3ccccc23)sc2cc(S(N)(=O)=O)ccc21	i	-19%	?	?	?	7.3µM*
CCCCC(=O)Oc1ccccc1C1SCc2cc(C)c(C)cc2CS1	i	-1%	-4%	i	-5%[9.22 µM]	2%
CCOc1cc2c(cc1O)C(=NO)CC1C2CCC2(C)C(O)CCC12 (centres undefined)	i	0.29µM*	?	i	?	?
COc1ccc(C(=O)/C=C2/c3ccccc3CC(C)(C)N2C)cc1	i	6.3µM*	6.3µM*	i	?	?
Cc1ccc(NC(=O)CSc2nnc(COc3ccc(Cl)cc3)o2)cc1	i	/	/	i	/	/
CC(C)CCNC(=O)Cn1c(SCc2cccc(F)c2)nc2ccncc21	i	/	/	i	/	/
Cc1nc2ccccc2nc1SCC(=O)c1ccccc1	?	1%	-6%	2.6µM*	-1%	13%
COc1cccc(NC(=O)[C@@H]2CCCN2C(=O)C2CCN(S(=O)(=O)c3ccc(C)cc3)CC2)c1	i	?	-1%	18µM*	16%	8%
CCN(CC)S(=O)(=O)c1ccc(C(=O)NCCSc2c(-c3ccc(OC)cc3)[nH]c3ccccc23)cc1	i	/	/	i	/	/
Cc1ccc(C(=O)Nc2ncc(Cc3ccccc3)s2)o1	3.5µM*	/	/	i	-20%	?
c1ccc2c(c1)ccn2-n1ccc2ccccc21	i	/	/	i	/	/
CC(=O)Nc1ccc(S(=O)(=O)NCCSCc2ccc(Cl)cc2Cl)cc1	?	-26%	?	?	-2%	13µM*
Cc1cc(C(=O)COC(=O)C2=COCCO2)c(C)n1-c1ccccc1	i	7%	-14%	13µM*	0%	0%
COc1ccc(-c2nn(-c3ccccc3)cc2C=O)cc1[N+](=O)[O-]	i	17%	-2%	i	?	13%
COc1cc2c(cc1OC)C(c1cc(C)ccc1C)CC(=O)N2 (centres undefined)	i	-12%	-4%	?	0%	0.65µM*
CCCN(CCC)C1=CC(=[N+]2CCCC2)CC(C)(C)C1	2.6µM*	2.1µM*	2.3µM*	i	-4%	-1%
COC(=O)c1ccc2[nH]c3cccc(/C(=C/c4ccccc4)c4ccccc4)c3c2c1	?	?	?	?	1%	12µM*
CN(c1ccc(F)cc1)S(=O)(=O)c1ccc(Cl)c(C(=O)NCC2(N3CCOCC3)CCCCC2)c1	i	0%	-5%	18µM*	-7%	9%
CCN(CC)c1ccc(CNc2nc3ccccc3n2CCN2CCCCC2)cc1	?	16µM*	?	?	?	13%
Cc1cccc(Cn2cc(S(=O)(=O)c3ccc(Cl)cc3)c(=O)c3cc4c(cc32)OCO4)c1	i	/	/	i	/	/
COc1ccc(CCNC(=O)C2CCN(Cc3nc(-c4ccc(Cl)cc4)oc3C)CC2)cc1OC	i	21%	14%	i	-2%	-4%
